The text below walks through data of PubChem BioAssay (Tox21).

Several values for one entry are separate records, joined by “and”; a condition that tells them apart may be missing. Equal entries are not always repeated. Results filed as inconclusive are left out. Activity calls are given as the source filed them. Unless noted, the call rests on the fitted dose curve.

Assay [1] in a line: Nuclear factor erythroid 2-related factor 2/antioxidant responsive element (Nrf2/ARE) small molecule agonists: luciferase reporter gene qHTS assay in human keratinocytes (AID 1919969). Further: nearly all actives have a fitted effect of over 35% in size. Further: potency means the concentration at half of the fitted maximal effect. For orientation: In a reporter assay the amount or activity of a reporter protein is the signal.
The target of assay [2] is Gonadotropin-releasing hormone receptor (Homo sapiens) (UniProt P30968). As to the kind of experiment: Human gonadotropin-releasing hormone receptor (GnRHR) small molecule agonists, calcium flux assay in GnRHR-HEK293 cells (AID 1920063). Further: nearly all actives have a fitted effect of over 35% in size. The gist of the method: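 Compounds dissolved in DMSO are pin-transferred onto dye-loaded GnRHR-HEK293 cells, which were seeded 18 h before at 37 C/5% CO2. Calcium signal is read as fluorescence intensity at 1 s intervals for 3 min.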
Sequence of Gonadotropin-releasing hormone receptor (Homo sapiens) (P30968 whole entry, looked up): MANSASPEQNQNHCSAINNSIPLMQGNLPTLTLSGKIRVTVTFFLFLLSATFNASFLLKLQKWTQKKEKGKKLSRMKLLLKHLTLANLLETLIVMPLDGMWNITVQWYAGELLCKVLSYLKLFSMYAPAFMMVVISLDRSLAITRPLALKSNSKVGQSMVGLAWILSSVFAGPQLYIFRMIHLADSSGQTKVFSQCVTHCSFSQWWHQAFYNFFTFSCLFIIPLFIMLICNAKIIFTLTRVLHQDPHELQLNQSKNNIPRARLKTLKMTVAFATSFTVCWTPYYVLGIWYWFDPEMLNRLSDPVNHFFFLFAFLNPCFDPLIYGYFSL
(A change in cytosolic calcium serves as a functional read-out for many receptors and channels.)

The target in assay [3] is KiSS-1 receptor (Homo sapiens) (UniProt Q969F8). As to the kind of experiment: Human kisspeptin (KISS1R) small molecule agonists, calcium flux assay in KISS1R-HEK293 cells (AID 1920064; active means well fitted activation curve with a large enough effect in the repeat runs). The essentials:
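Cell line: HEK293, stable human KISS1R. Dye loading 1 h at 37 C after 18 h culture. Read: kinetic fluorescence, 480/540 nm, 3 min at 1 s intervals.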

Assay [4] in a line: G protein-coupled receptor (GPCR) small molecule agonists, calcium flux assay: HEK293 wild type cell line counter screen (AID 1920065). Further: potency means the concentration at half of the fitted maximal effect. The gist of the method: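 Tox21 10K compounds, 15 concentrations each in triplicate, pin-transferred in DMSO onto dye-loaded cells; kinetic read at 480/540 nm for 3 min, 1 s intervals.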
Assay [5] can be described thus: p53 small molecule agonists, cell-based qHTS assay with human liver microsomes (AID 1963577).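 Further: p53 response element beta-lactamase reporter cells with liver microsomes plus NADPH.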 The essentials:
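Reporter activation was measured by LiveBLAzer fluorescence intensity in p53RE-bla cells, which had been exposed to compounds for 16 h at 37 C alongside 0.5 mg/mL human liver microsomes and 0.5 mg/mL NADPH (final concentrations).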
A general note: Quantitative high-throughput screening tests each substance at several concentrations.

Assay [6] in a line: p53 small molecule agonists, cell-based qHTS assay with rat liver microsomes (AID 1963578). The essentials: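 Compound in DMSO added to p53RE-bla cells 5 h post-plating; rat microsomes/NADPH 0.5 mg/mL final; 16 h, 37 C; LiveBLAzer 2 h RT.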
Assay [7] can be described thus: p53 small molecule agonists, cell-based qHTS assay with rat liver microsomes: qHTS cell viability counter screen (AID 1963580). Further: nearly all actives have a fitted effect of over 45% in size. Further: potency means the concentration at half of the fitted maximal effect. The essentials: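 Counter screen for cytotoxicity under metabolic activation: rat liver microsomes and NADPH, 0.5 mg/mL final each, added with compounds to p53RE-bla HCT-116 cells; 16 h at 37 C, then ATP luminescence read.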
Assay [8] is described as follows: p53 small molecule agonists, cell-based qHTS assay: qHTS cell viability counter screen (AID 1963581). Further: nearly all actives have a fitted effect of over 45% in size. Further: potency means the concentration at half of the fitted maximal effect. The essentials:
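ATP content measured by luminescence in HCT-116 p53RE-bla cells treated 16 h at 37 C, same wells as the reporter screen.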

For assay [9], the target named is Beta-2 adrenergic receptor (Homo sapiens) (UniProt P07550). As to the kind of experiment: Adrenergic beta2 receptor (ADRB2) small molecule antagonists, cell-based qHTS assay (AID 1963592). Further: nearly all actives have a fitted effect of over 50% in size. Further: potency means the concentration at half of the fitted maximal effect. The essentials: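 Assay format: CHO-ADRB2 cells, 18-20hr seeding at 37C/5% CO2, then compound plus 1nM isoproterenol agonist mix for 0.5hr RT. Homogeneous time-resolved fluorescence cAMP detection after 1hr, expressed as 665/615 nm ratio.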
Sequence of Beta-2 adrenergic receptor (Homo sapiens) (P07550 whole entry, looked up): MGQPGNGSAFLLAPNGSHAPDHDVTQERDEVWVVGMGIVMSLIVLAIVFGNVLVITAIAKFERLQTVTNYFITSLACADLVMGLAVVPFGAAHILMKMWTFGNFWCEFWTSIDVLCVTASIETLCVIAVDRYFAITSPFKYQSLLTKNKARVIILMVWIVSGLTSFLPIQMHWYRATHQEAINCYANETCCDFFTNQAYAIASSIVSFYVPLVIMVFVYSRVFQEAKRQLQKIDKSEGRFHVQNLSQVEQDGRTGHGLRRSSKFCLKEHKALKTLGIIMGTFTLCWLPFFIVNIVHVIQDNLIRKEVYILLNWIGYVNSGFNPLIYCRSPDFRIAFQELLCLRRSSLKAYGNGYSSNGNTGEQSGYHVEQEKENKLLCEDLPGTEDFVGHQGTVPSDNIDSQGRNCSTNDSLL

For assay [10], the target named is D(2) dopamine receptor (Homo sapiens) (UniProt P14416). As to the kind of experiment: Dopamine D2 receptor (DRD2) small molecule agonists, cell-based qHTS assay (AID 1963594). Further: nearly all actives have a fitted effect of over 35% in size. The gist of the method:
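HEK293 cells stably expressing DRD2 were cultured 24 h at 37 C, then given Ro20-1724 (0.1 mM final) and compounds for 10 min at room temperature. NKH477 (200nM) was then added for 30 min. cAMP was read by HTRF.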

Assay [11] has the same target. The assay is described as follows: Dopamine D2 receptor (DRD2) small molecule antagonists, cell-based qHTS assay (AID 1963595; active means well fitted inhibition curve with a large enough effect in the signal ratio in the repeat runs, with a control signal flat; the % refers to the signal ratio). The essentials: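 Cells were plated and grown for 24 h at 37 °C. Ro20-1724 (0.1 mM final) went in first, then compound for 10 min. NKH477 (200 nM) with quinpirole (12 nM) followed for 30 min at RT, then HTRF detection reagents for 1 h.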
A short description of assay [12]: p53 small molecule agonists, cell-based qHTS assay with human liver microsomes: qHTS cell viability counter screen (AID 1963579). Further: nearly all actives have a fitted effect of over 45% in size. The essentials:
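HLM-supplemented (0.5 mg/mL final) and NADPH-supplemented (0.5 mg/mL final) p53RE-bla cultures, 4,000 cells per well, were dosed with compounds in DMSO for 16 h at 37 C; luminescent ATP detection (CellTiter-Glo, 30 min, room temperature) quantified surviving cells.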

Assay [13] is described as follows: p53 small molecule agonists, cell-based qHTS assay (AID 1963582; active means well fitted activation curve with a large enough effect in the signal ratio in the repeat runs, not every such curve was filed as active; the % refers to the signal ratio). The essentials:
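16 h compound exposure (37 C) of p53 response element–bla cells, preceded by 5 h recovery at 37 C/5% CO2; read-out via LiveBLAzer B/G FRET substrate, 2 h RT, fluorescence intensity.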

Assay [14] concerns the target 5-hydroxytryptamine receptor 2A (Homo sapiens) (UniProt P28223). The assay is described as follows: 5-hydroxytryptamine receptor 2A (HTR2A) small molecule antagonists, cell-based qHTS assay (AID 1963586). Further: nearly all actives have a fitted effect of over 45% in size. The essentials: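 CHO cells stably expressing human HTR2A were plated for 18 h at 37 C, then loaded with calcium dye for 1 h. Compounds were preincubated 5 min at room temperature before DOI (4 nM solution) was added. Kinetic fluorescence was read for 3 min.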

Assay [15] shares this target. The assay is described as follows: 5-hydroxytryptamine receptor 2A (HTR2A) small molecule agonists, cell-based qHTS assay (AID 1963587). Further: nearly all actives have a fitted effect of over 30% in size. The gist of the method: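 HTR2A-CHO cells, plated 18 h at 37 C/5% CO2, dye-loaded 1 h at 37 C; compounds in DMSO added by pin tool (agonist mode). Intracellular calcium flux read as kinetic fluorescence on FDSS over 2 min at 1 s intervals.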

The target in assay [16] is Muscarinic acetylcholine receptor M1 (Homo sapiens) (UniProt P11229). The assay is described as follows: Cholinergic receptor muscarinic 1 (CHRM1) small molecule antagonists, cell-based qHTS assay (AID 1963588). Further: nearly all actives have a fitted effect of over 40% in size. Further: potency means the concentration at half of the fitted maximal effect. The gist of the method:
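Compounds were tested at 15 concentrations in three independent runs. Dye-loaded CHRM1-CHO cells were exposed 5 min at room temperature before stimulation by acetylcholine added at 50nM. Intracellular calcium was read kinetically on FDSS for 3 min.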

Assay [17] has the same target. As to the kind of experiment: Cholinergic receptor muscarinic 1 (CHRM1) small molecule agonists, cell-based qHTS assay (AID 1963589). Further: nearly all actives have a fitted effect of over 35% in size. The gist of the method:
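Homogeneous fluorescence calcium flux, agonist mode. Human M1-expressing CHO cells; compound dosed at 15 concentrations, three independent runs; signal sampled every 1 sec.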

Assay [18] is described as follows: cAMP Responsive Elements (CRE) small molecule agonists, cell-based qHTS assay (AID 1963590). The gist of the method: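 HEK 293T cells stably bearing CRE-bla were plated at 2,000 cells per well and rested 18 h. Compounds, positive controls or DMSO were added for 3 h at 37 C. LiveBLAzer B/G substrate was then loaded for 2 h at room temperature.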
Assay [19] in a line: cAMP Responsive Elements (CRE) small molecule antagonists, cell-based qHTS assay (AID 1963591; active means well fitted inhibition curve with a large enough effect in the signal ratio in the repeat runs, not every such curve was filed as active; the % refers to the signal ratio). The essentials: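 First, CRE-bla HEK293T cells settled 18 h at 37 C. Next, compound and 0.25 uM final NKH477 were applied for 3 h. Last, LiveBLAzer B/G substrate was loaded for 2 h at room temperature.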

Sequence of D(2) dopamine receptor (Homo sapiens) (P14416 whole entry, looked up): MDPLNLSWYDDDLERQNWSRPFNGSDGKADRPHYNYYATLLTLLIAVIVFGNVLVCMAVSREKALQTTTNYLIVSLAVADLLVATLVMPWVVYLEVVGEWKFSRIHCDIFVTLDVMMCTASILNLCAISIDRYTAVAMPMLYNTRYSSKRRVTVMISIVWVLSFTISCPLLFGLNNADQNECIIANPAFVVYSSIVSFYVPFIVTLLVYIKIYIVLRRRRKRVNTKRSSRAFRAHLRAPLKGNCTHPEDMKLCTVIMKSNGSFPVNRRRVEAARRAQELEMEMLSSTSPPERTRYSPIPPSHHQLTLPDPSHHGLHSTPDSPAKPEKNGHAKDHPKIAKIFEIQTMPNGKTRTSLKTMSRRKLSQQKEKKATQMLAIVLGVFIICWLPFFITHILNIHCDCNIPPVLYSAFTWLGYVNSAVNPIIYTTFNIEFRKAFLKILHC
Sequence of 5-hydroxytryptamine receptor 2A (Homo sapiens) (P28223 whole entry, looked up): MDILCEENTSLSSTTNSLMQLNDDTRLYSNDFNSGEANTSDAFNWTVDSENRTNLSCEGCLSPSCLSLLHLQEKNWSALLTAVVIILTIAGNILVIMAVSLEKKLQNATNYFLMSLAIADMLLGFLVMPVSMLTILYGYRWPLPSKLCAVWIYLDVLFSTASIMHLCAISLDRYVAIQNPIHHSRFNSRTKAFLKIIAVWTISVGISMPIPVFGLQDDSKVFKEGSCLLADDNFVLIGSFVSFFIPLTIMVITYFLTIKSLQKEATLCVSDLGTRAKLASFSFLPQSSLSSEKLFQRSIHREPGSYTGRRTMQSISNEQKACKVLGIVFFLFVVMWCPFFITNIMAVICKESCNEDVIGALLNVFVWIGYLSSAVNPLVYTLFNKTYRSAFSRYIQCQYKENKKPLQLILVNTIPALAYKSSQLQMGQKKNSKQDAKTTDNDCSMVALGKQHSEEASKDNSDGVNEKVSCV
Sequence of KiSS-1 receptor (Homo sapiens) (Q969F8 whole entry, looked up): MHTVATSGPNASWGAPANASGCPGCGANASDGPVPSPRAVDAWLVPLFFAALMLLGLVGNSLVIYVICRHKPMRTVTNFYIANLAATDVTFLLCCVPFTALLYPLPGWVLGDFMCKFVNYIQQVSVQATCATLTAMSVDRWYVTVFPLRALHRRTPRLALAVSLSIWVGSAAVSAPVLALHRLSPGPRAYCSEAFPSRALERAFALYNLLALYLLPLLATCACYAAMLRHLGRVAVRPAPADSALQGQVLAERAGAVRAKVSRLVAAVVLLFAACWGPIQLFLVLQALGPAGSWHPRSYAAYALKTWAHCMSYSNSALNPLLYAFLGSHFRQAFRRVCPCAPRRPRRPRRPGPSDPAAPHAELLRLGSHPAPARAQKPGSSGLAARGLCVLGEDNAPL
Sequence of Muscarinic acetylcholine receptor M1 (Homo sapiens) (P11229 whole entry, looked up): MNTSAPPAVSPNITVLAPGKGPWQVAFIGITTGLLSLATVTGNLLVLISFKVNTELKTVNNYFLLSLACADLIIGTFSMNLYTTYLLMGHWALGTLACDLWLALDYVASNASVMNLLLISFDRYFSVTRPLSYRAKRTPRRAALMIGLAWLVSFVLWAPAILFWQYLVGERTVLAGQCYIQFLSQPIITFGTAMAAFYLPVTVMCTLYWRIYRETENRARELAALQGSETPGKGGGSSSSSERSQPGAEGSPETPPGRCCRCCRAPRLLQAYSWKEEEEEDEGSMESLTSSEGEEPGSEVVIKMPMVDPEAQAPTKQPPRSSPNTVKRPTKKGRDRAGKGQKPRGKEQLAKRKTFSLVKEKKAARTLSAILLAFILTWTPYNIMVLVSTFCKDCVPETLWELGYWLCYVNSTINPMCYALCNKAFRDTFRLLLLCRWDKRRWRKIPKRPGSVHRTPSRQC

On to `C[C@H]1O[C@@H](O[C@H]2[C@@H](O)C[C@H](O[C@H]3[C@@H](O)C[C@H](O[C@H]4CC[C@@]5(C)[C@H](CC[C@@H]6[C@@H]5CC[C@]5(C)[C@@H](C7=CC(=O)OC7)CC[C@]65O)C4)O[C@@H]3C)O[C@@H]2C)C[C@H](O)[C@@H]1O`, for which the Potency in [1] is 61.5 nM (active) and 119 nM (active); in assay [7] it was 0.073 µM (active); in assay [8] it was 81.9 nM (active) and 79.3 nM (active). Moreover, the Potency entry in [2], in assay [3], in assay [4], in [5], in assay [6] and in assay [9] was “inactive” each time. The Potency result in assay [10] and in [11] was “inactive” each time.

As for `Cc1cc(C2CC2)nc(Nc2ccccc2)n1`, the Potency in assay [1] is 68.6 µM (active); in [16], 14.9 µM (active); in assay [9], 54.5 µM (active). Also, the Potency entry in assay [2], in assay [3], in assay [4], in [5], in assay [12] and in [8] was “inactive” throughout. The Potency result in [13], in [14], in assay [15], in assay [17], in assay [10] and in assay [11] was “inactive” throughout.

In the case of `O=[N+]([O-])c1ccc2ccc3cccc4ccc1c2c34`, the Potency in [1] is 61.1 µM (active). The Potency entry in assay [2], in [3], in assay [4], in [5], in [7] and in assay [8] was “inactive” throughout. In addition, the Potency result in assay [13], in assay [14], in assay [15], in [17], in assay [18] and in assay [19] was “inactive” each time. Besides, the Potency result in assay [9], in assay [10] and in assay [11] was “inactive” in each case.

Regarding `ClC(Cl)=C(c1ccc(Cl)cc1)c1ccccc1Cl`, the Potency entry in [1], in assay [2], in assay [3], in assay [4], in [5] and in [12] was “inactive” each time. In addition, the Potency result in assay [16], in [17], in assay [19], in assay [9] and in assay [10] was “inactive” throughout.

Take `Fc1ccc(Oc2ccnc3cc(Cl)cc(Cl)c23)cc1`: in assay [1], the Potency was 24.3 µM (active). Also, the Potency entry in assay [2], in assay [3], in assay [4], in assay [6], in assay [12] and in [7] was “inactive” in each case. Besides, the Potency entry in assay [8], in [14], in [15], in assay [16], in assay [17] and in assay [19] was “inactive” in each case. The Potency result in assay [9] and in assay [11] was “inactive” throughout.

Regarding `Nc1ccc(N=Nc2ccccc2)cc1`, the Potency in assay [1] was 10.9 µM (active). Moreover, the Potency entry in [2], in [3], in [4], in [5], in assay [6] and in assay [7] was “inactive” throughout. Further, the Potency result in [14], in [15], in assay [16], in assay [17] and in [11] was “inactive” in each case.

On to `Oc1cc(Cl)c(Cl)c(Cl)c1`, for which the Potency in assay [1] is 65 µM (active). Besides, the Potency entry in assay [2], in assay [3], in assay [4], in assay [5], in [6] and in assay [7] was “inactive” each time. The Potency entry in assay [8], in [14], in assay [15], in [16], in assay [17] and in [19] was “inactive” in each case. Besides, the Potency entry in assay [9], in assay [10] and in assay [11] was “inactive” throughout.

Turning to `N#Cc1c(-c2ccc(Cl)cc2)[nH]c(C(F)(F)F)c1Br`, the figures for the Potency in assay [1], in assay [4] and in [16] were 9.69 µM (active), 2.45 µM (active) and 16.8 µM (active), respectively. In addition, the Potency result in assay [2], in [3], in assay [5], in assay [6], in assay [12] and in [8] was “inactive” in each case. The Potency result in assay [15], in assay [17], in assay [10] and in assay [11] was “inactive” throughout.

As for `CSC(=O)c1c(C(F)F)nc(C(F)(F)F)c(C(=O)SC)c1CC(C)C`, the Potency in assay [1] is 24.2 µM (active). For the same compound, the Potency result in [2], in assay [3], in [4], in assay [6], in [12] and in [7] was “inactive” throughout. Besides, the Potency result in [8], in assay [15], in assay [17], in [19], in assay [9] and in assay [10] was “inactive” throughout. For the same compound, in assay [11], the Potency entry was “inactive”.
